Bioassay records as filed in PubChem.
A selection: hits, their analogues and other compounds. The true share with any hit is near 3.5%.
GDH-TPI counter: GDH-TPI coupled enzyme inhibition counter-screen. GDH-TPI coupled enzyme counterscreen, NADH absorbance. inhibition, % at 4.8 µM. hit rate 1.2% among 360,000; in the data active = inhibition above about 30%;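 note: 0% = DMSO wells and 100% = wells lacking the enzyme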
FBA Mtb inh: inhibits M. tuberculosis FBA enzyme; purified M. tuberculosis FBA, fluorescence read-out; AID 588726; hit rate 2.3% among 360,000; P9WQA3; inhibition, % at 1 µM; in the data active = inhibition above about 27%;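 note: 0% = vehicle and 100% = reference inhibitor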
Rv3671c inh: inhibitors of M. tuberculosis serine protease Rv3671c; inhibition, % at 5.96 µM; hit rate 0.048% among 320,000; in the data active = inhibition above about 38%;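 note: extracellular domain of Rv3671c used as enzyme; 0% = enzyme with DMSO and 100% = no enzyme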
Mtb betalactam: beta-lactam sensitization of Mtb H37Rv; M. tuberculosis H37Rv growth with meropenem, percent inhibition; inhibition, % at 25 µM; hit rate 0.27% among 330,000; call rule not given here;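 note: growth measured after seven days incubation then overnight dye step; 0% = bacteria only wells and 100% = bacteria with antibiotic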
UGM FP inh: blocks M. tuberculosis UGM enzyme | P9WIQ1 | purified UGM, fluorescence polarization probe displacement | inhibition, % at 10 µM | hit rate 0.06% among 320,000 | AID 504406; in the data active = inhibition above about 10%, passing the limit was not always enough
Target sequence (P9WIQ1 whole entry, looked up): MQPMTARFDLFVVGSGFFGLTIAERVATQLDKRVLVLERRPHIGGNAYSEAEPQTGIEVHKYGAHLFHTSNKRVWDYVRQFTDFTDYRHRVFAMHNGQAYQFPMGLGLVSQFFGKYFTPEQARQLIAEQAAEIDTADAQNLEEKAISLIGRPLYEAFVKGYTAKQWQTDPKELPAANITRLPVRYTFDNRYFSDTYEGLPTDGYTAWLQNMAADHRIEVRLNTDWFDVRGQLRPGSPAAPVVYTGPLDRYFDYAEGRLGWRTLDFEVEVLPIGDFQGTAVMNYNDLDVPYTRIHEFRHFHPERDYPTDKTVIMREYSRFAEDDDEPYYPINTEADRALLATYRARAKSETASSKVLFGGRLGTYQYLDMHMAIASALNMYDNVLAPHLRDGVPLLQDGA
* hit, by the source's call; . = no result given; + = active, no number.

SMILES	GDH-TPI counter	FBA Mtb inh	Rv3671c inh	Mtb betalactam	UGM FP inh
O=S(=O)(Nc1ccccc1N1CCOCC1)c1c(F)cc(F)cc1Br	1.0	3.2	4.5	-3.9	1.9
Cc1cc(=O)oc2c3c(cc(OCC(=O)NCC(=O)O)c12)OC(C)(C)CC3	9.9	+	14.6	-10.8	2.3
CCC(c1nnc(SCC(=O)Nc2cc(S(C)(=O)=O)ccc2Cl)n1Cc1ccccc1)N(C)C (stereo not drawn)	3.4	3.2	5.5	-9.1	1.9
COCCCn1c(C(=O)N2CC(C)OC(C)C2)cc2c(=O)n3ccccc3nc21 (stereo not drawn)	17.5	+	-0.4	-1.8	0.4
Cc1[nH]c2ccccc2c1C(=O)C(=O)N1CCN(c2ccccc2)CC1	26.3	1.7	-5.6	-7.2	-2.6
CSCCC(NC(=O)c1ccccc1Br)C(=O)N1CCN(C/C=C/c2ccccc2)CC1 (stereo not drawn)	2.1	-0.5	.	.	.
CCC(C)c1c(O)nc(SCC(=O)N2CCCCCC2)[nH]c1=O (stereo not drawn)	-4.5	0.0	6.8	-3.7	1.3
Cc1ccccc1-c1n[nH]c(=S)n1/N=C/C=C/c1ccco1	43.5*	-1.1	-0.5	2.4	0.1
N=c1c(C(=O)NC2CCCC2)cc2c(=O)n3ccccc3nc2n1CC1CCCO1 (stereo not drawn)	10.4	+	-7.2	3.5	-2.5
Cc1ccc(Nc2cc(-c3ccccc3)nc3ncnn23)cc1	1.5	-19.8	2.2	-1.2	-0.4
COc1ccc(/C=N/Nc2cc(=O)n(C)c(=O)n2C)cc1OC	34.0*	12.6	-11.6	1.0	2.2
Cc1ccccc1CC(=O)Nc1cccc(S(=O)(=O)N2CCCC2)c1	-0.5	0.7	-4.9	-0.5	2.1
CCOC(=O)c1cc2c(=O)n3ccccc3nc2n(CC2CCCO2)c1=NC(=O)/C=C/c1ccccc1 (stereo not drawn)	25.6	+	-8.9	40.8	0.1
CN(CC(=O)Nc1ccc(OC(F)(F)F)cc1)C(=O)Cn1c(=O)cnc2ccccc21	10.4	6.7	0.7	-0.6	-1.3
COc1ccc(NC(=O)c2nc(C)n(-c3ccc([N+](=O)[O-])cc3)n2)cc1	6.4	3.0	4.8	-0.1	1.8
O=C1N/C(=C\c2ccc(O)cc2)C(O)=C1C=NCc1ccccc1	37.1*	-3.5	-12.3	3.0	-0.3
Cc1ccc2oc(C(=O)N3CCC(O)(c4cccc(C(F)(F)F)c4)CC3)c(C)c2c1	-10.9	-1.5	-17.8	6.3	4.7
CCc1c(C)c2cc(Cl)c(O)c(CN(C)C)c2oc1=O	32.2*	.	-2.9	19.2	0.0
COC(=O)c1ccccc1NC(=O)N1CCN(c2ccc(F)cc2)CC1	-2.5	0.4	7.8	0.6	-0.2
O=C(NCc1ccccc1)c1cc2ccc(O)cc2oc1=O	0.0	+	-7.2	-6.0	-1.2
NS(=O)(=O)OCC1CCCCC1	4.0	-2.1	-2.9	-8.0	-1.2
CCOC(=O)c1sc(NC(=O)c2ccc(OC)cc2)nc1C	6.2	5.2	-5.3	-5.0	-1.5
CC(=O)Nc1ccc2oc(-c3ccccc3)nc2c1	-0.9	173.1*	-6.2	-6.3	-0.4
CCCOc1ccc(-c2nc(C#N)c(NCC3CCCO3)o2)cc1 (stereo not drawn)	16.7	121.0*	6.3	98.2	-0.9
COc1cc(/C=C/C(=O)N2CCC=CC2=O)cc(OC)c1OC	35.3*	2.8	-3.4	61.2	-2.6
SMILES	GDH-TPI counter	FBA Mtb inh	Rv3671c inh	Mtb betalactam	UGM FP inh
S=c1[nH]cnc2sc(-c3ccccc3)cc12	52.4*	-2.8	-1.3	92.1	3.8
CCOC(=O)c1sc(=S)n(C)c1NC(=O)c1ccc(OC)cc1	36.5*	-0.4	3.1	95.0	-2.8
Cc1c(N=C2N=C(NC(=O)Nc3ccc(Cl)cc3)c3ccccc32)c(=O)n(-c2ccccc2)n1C	1.6	-2.1	8.7	4.9	-5.8
CCOC(=O)c1sc2nc(C)nc(NCc3ccc(Cl)cc3)c2c1C	7.3	17.8	-40.5	-2.7	0.1
CC(C)Sc1nnc(SCC(=O)NCCCN2CCCC2=O)s1	4.8	1.0	4.1	-5.8	2.1
CCN(CC)C1=CC2=CC(=C(C#N)C#N)CCC2CC1 (stereo not drawn)	10.5	-6.0	3.8	-1.5	-1.2
Cc1ccccc1CC1S/C(=N/N=C/c2ccco2)NC1=O (stereo not drawn)	.	.	-3.2	52.5	1.6
N#Cc1nc(-c2ccccc2Cl)oc1NCC1CCCO1 (stereo not drawn)	28.2	19.2	-3.1	1.4	0.5
CC(C)CCn1c(N)c(S(=O)(=O)c2cccs2)c2nc3ccccc3nc21	12.1	116.0*	-112.6	52.8	3.7
CC(/C=C/c1ccco1)=N\NC(=O)c1cccc(Cl)c1	31.9*	1.5	1.3	100.1	3.9
C[C@H](NC(=O)c1cc2cc(Cl)ccc2n1C)C(=O)N1CCC(C(=O)O)CC1	4.6	2.5	.	3.3	1.2
CS(=O)(=O)Nc1ccc(C2=NN(S(C)(=O)=O)C(c3ccccc3)C2)cc1 (stereo not drawn)	24.7	132.1*	6.3	3.0	1.5
Cn1c(=O)cc(C(=O)N/N=C/c2ccc(Cl)cc2)[nH]c1=O	16.2	-0.8	8.8	-9.3	-0.7
O=c1cc(-c2ccccc2)c2cc(Cl)c(O)c(CN3CCOCC3)c2o1	7.2	8.6	-4.1	0.5	2.3
COc1ccc(CNC(=O)c2cc3c(=O)n4ccccc4nc3n(Cc3cccnc3)c2=N)cc1	17.7	7.9	0.8	-11.6	5.6
O=c1c(-c2nnc(SCc3ccc(Cl)cc3)o2)cccn1Cc1ccccc1	23.1	176.1*	-6.6	15.2	-3.0
CCCCc1cc(=O)oc2c(CN3CCCC3)c(O)ccc12	4.5	+	-2.6	-6.5	-0.9
Nc1nc(N)c(N=O)c(OCC2CCCCC2)n1	34.3*	0.5	4.2	73.3	-0.3
Cc1ccc(N2CC(C(=O)Nc3ccccc3OC(F)F)CC2=O)cc1 (stereo not drawn)	-5.6	-0.1	-1.9	3.0	0.8
Cc1cc(=O)oc2cc3c(cc12)OCCN3	18.2	+	-8.6	-4.1	3.2
CCc1cc(=O)oc2cc(OC(=O)CN3C(=O)NC4(CCCC4)C3=O)ccc12	18.9	+	0.7	55.5	-0.6
CCN(CC)C(=O)CSc1nc2cc(OC)c(OC)cc2c(=O)n1Cc1ccc(Cl)cc1	-5.5	27.3*	-8.9	7.2	-1.0
CCC1NC(C(=O)O)Cc2c1[nH]c1ccccc21 (stereo not drawn)	10.8	47.2*	-8.0	-2.2	4.6
O=C(NNc1cccc([N+](=O)[O-])c1)/C(=C\c1cccnc1)NC(=O)c1ccccc1	44.2*	1.1	2.6	94.2	0.5
CCOC(=O)C(C)N1N=C(/C=C/c2ccc(OC)cc2)CCC1=O (stereo not drawn)	41.8*	0.6	5.2	0.8	-0.4
CCCCCCSc1cccc(-c2nc3ccc(C)cn3c2NCc2ccccc2)c1	9.2	35.8*	-2.5	4.6	2.7
